Over roughly 140,000 sequences, “enrichment ratio after two sorts for PhoP signalling” has its median near 0; the highest 2% begin near 11. Shown is part of a subset that was picked to be rich in the highest values. Where only a bound is given, the exact number is not on record here.

First the molecules themselves.
B1: PhoQ; a variant is named by its letters at X, in order, P23837 (parent)
chain: MKKLLRLFFPLSLRVRFLLATAAVVLVLSLAYGMVALIGYSVSFDKTTFRLLRGESNLFYTLAKWENNKLHVELPENIDKQSPTMTLIYDENGQLLWAQRDVPWLMKMIQPDWLKSNGFHEIEADVNDTSLLLSGDHSIQQQLQEVREDDDDAEMTHSVAVNVYPATSRMPKLTIVVVDTIPVELKSSYMVWSWFIYVLSANLLLVIPLLWVAAWWSLRPIEALAKEVRELEEHNRELLNPATTRELTSLVRNLNRLLKSERERYDKYRTTLTDLTHSLKTPLXXLQXXLRSLRSEKMSVSDAEPVMLEQISRISQQIGYYLHRASMRGGTLLSRELHPVAPLLDNLTSALNKVYQRKGVNISLDISPEISFVGEQNDFVEVMGNVLDNACKYCLEFVEISARQTDEHLYIVVEDDGPGIPLSKREVIFDRGQRVDTLRPGQGVGLAVAREITEQYEGKIVAGESMLGGARMEVIFGRQHSAPKDE

Variants of B1 are the subject of the assay. In words: enrichment ratio after two sorts for PhoP signalling (ratio (wild type AVST 3.29)); higher = more functional. Conditions: with PhoP (E. coli).
As for DWKH, the enrichment ratio is at most 0.25.
Turning to QWAC, the enrichment ratio is at most 0.25.
As for PYDI, the enrichment ratio is at most 0.25.
Next, SRND: at most 0.25; DGIY: at most 0.25.
For the variant KFTT, the enrichment ratio is at most 0.25.
Turning to MWVS, the enrichment ratio was at most 0.25.
NKPN: the enrichment ratio was at most 0.25.
For STYR, the enrichment ratio was at most 0.25.
Consider AVCE, for which the enrichment ratio was at most 0.25.
Take AVCI: the enrichment ratio stood at 21.8.
With AVCS, the enrichment ratio is 8.99.
As for RVVQ, the enrichment ratio is at most 0.25.
Regarding VRPL, the enrichment ratio was at most 0.25.
On to IQLV, for which the enrichment ratio is at most 0.25.
AEIA: the enrichment ratio worked out at 15.4.
Next, AEIV: 4.76; ACVQ: 2.26; AQHP: at most 0.25.
In the case of AEIE, the enrichment ratio was at most 0.25.
Next, ACHP: at most 0.25; AQIQ: 27.9; AEIQ: 24.4.
Consider AEHP, for which the enrichment ratio is at most 0.25.
In the case of ACIQ, the enrichment ratio came to 11.8.
Next, AQQQ: at most 0.25.
The result for AEFQ reads 3.73; that for KAHK, at most 0.25; that for LFVQ, at most 0.25.
Regarding MTRG, the enrichment ratio was at most 0.25.
In the case of YDCD, the enrichment ratio is at most 0.25.
As for TFDY, the enrichment ratio was at most 0.25.
SERL: the enrichment ratio was at most 0.25.
With WHLP, the enrichment ratio is at most 0.25.
For the variant KMMG, the enrichment ratio was at most 0.25.
As to AENL, the enrichment ratio is at most 0.25.
As for AEPM, the enrichment ratio came out at 0.861.
AEYL: the enrichment ratio is 6.74.
Next, AEIS: 10.8; AEIL: 28.2; ADIQ: 21.4.
Next, AEIM: 15.7; AKIQ: at most 0.25; AEII: 16.4.
With AEIT, the enrichment ratio was determined as 2.48.
As for AHIQ, the enrichment ratio was at most 0.25.
As for THTQ, the enrichment ratio is 1.45.
With EWAP, the enrichment ratio was at most 0.25.
In the case of GFIS, the enrichment ratio was at most 0.25.
The result for LHFN reads at most 0.25.
Regarding NVLT, the enrichment ratio was at most 0.25.
Turning to SCYK, the enrichment ratio is at most 0.25.
As for DWIV, the enrichment ratio is at most 0.25.
The result for KRHG reads at most 0.25.
As to NHPL, the enrichment ratio was at most 0.25.
With KIDW, the enrichment ratio is at most 0.25.
GARI: the enrichment ratio is at most 0.25.
Next, QYLE: at most 0.25.
Take FEPL: the enrichment ratio was at most 0.25.
For QRSM, the enrichment ratio is at most 0.25.
In the case of QDSM, the enrichment ratio is at most 0.25.
With QSSM, the enrichment ratio is 15.9.
Regarding TPSM, the enrichment ratio was at most 0.25.
Turning to QQSM, the enrichment ratio was 13.3.
Consider QPSM, for which the enrichment ratio was at most 0.25.
The result for QIAI reads 2.26; that for SIKG, at most 0.25; that for LGAF, at most 0.25.
VRDP: the enrichment ratio was at most 0.25.
Take HMSS: the enrichment ratio is at most 0.25.
Consider PMDA, for which the enrichment ratio was at most 0.25.
In the case of SGTI, the enrichment ratio was 16.7.
The result for SGWG reads at most 0.25.
Next, SGTS: 7.16; SGDG: at most 0.25; SGTG: 15.9.
As for SGTA, the enrichment ratio came to 7.55.
Take AGFW: the enrichment ratio is at most 0.25.
Next, VWNV: at most 0.25; GLKA: at most 0.25.
Take ENWV: the enrichment ratio was at most 0.25.
Next, NKIG: at most 0.25.
Take PDHR: the enrichment ratio is at most 0.25.
Consider TAML, for which the enrichment ratio came to 25.8.
On to HYML, for which the enrichment ratio was at most 0.25.
The result for NAML reads at most 0.25.
Turning to HTML, the enrichment ratio came out at 11.7.
Next, HRML: at most 0.25; KAML: at most 0.25; DPPS: at most 0.25.
As for SECY, the enrichment ratio was determined as 13.7.
Consider IQCY, for which the enrichment ratio is at most 0.25.
Take SRCY: the enrichment ratio was at most 0.25.
For DWCY, the enrichment ratio was at most 0.25.
Consider KYCY, for which the enrichment ratio is at most 0.25.
Next, SQCY: 12.2; SNCY: 7.63; TECY: 16.2.
As for QECY, the enrichment ratio was at most 0.25.
With MECY, the enrichment ratio is 4.09.
The result for TQCY reads 15.8; that for RNCY, at most 0.25; that for GSCQ, 8.75.
GDAQ: the enrichment ratio is at most 0.25.
Next, TRTV: 9.35.
Turning to SEWD, the enrichment ratio was at most 0.25.
Regarding KVEG, the enrichment ratio was at most 0.25.
For LQIG, the enrichment ratio is at most 0.25.
As for MKTT, the enrichment ratio is at most 0.25.
Next, LTTT: at most 0.25; YTTT: at most 0.25; EQTT: at most 0.25.
As for TTTT, the enrichment ratio is 12.1.
As for SRTT, the enrichment ratio was at most 0.25.
Next, KYTT: at most 0.25; TQTT: 23.1; SETT: 12.6.
With TKTT, the enrichment ratio worked out at 11.6.
Next, AKTT: 3.25; FQTT: at most 0.25; YAIP: at most 0.25.
On to IDRF, for which the enrichment ratio is at most 0.25.
For the variant ATER, the enrichment ratio was at most 0.25.
Consider NGCY, for which the enrichment ratio is at most 0.25.
For PIGE, the enrichment ratio was at most 0.25.
As for SMQQ, the enrichment ratio is at most 0.25.
Next, IGVV: at most 0.25.
The result for ISAV reads 0.486; that for ADQP, at most 0.25.
As for APWD, the enrichment ratio is at most 0.25.
Consider PTFA, for which the enrichment ratio was at most 0.25.
Turning to KRKW, the enrichment ratio was at most 0.25.
MIGL: the enrichment ratio stood at 1.45.
As to KSTT, the enrichment ratio is at most 0.25.
Take FCTT: the enrichment ratio is at most 0.25.
Regarding ICTT, the enrichment ratio was determined as 11.9.
Next, SITT: 6.9; MMTT: at most 0.25; TSTT: 15.1.
The result for LCTT reads at most 0.25; that for VCTT, at most 0.25; that for SPTT, at most 0.25.
The result for SCTT reads 11.4.
As to KCTT, the enrichment ratio is at most 0.25.
Turning to SQTT, the enrichment ratio is 11.4.
Regarding GPRY, the enrichment ratio was at most 0.25.
Next, TYWS: at most 0.25; LGDG: 0.39; IKPA: at most 0.25.
The result for YKHD reads at most 0.25; that for TNPV, at most 0.25; that for YHGA, at most 0.25.
Next, NSAQ: at most 0.25.

The record behind these values is a collection of fitness landscapes (doi:10.1126/science.1257360).
